In the supplement of paper PMC9925115:
Counter-ions that a name gives are not always drawn.

Test system: FLX1 + dox-induced PRKAR1A G325D
Assay: difference in log2 fold change of viability vs plate median (dox-induced PRKAR1A G325D minus uninduced); higher = compound less effective when PKA is inhibited
Conditions: concentration: not stated (2 or 5 uM); 5 days
Experimental: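 For each plate a log2 fold change vs the plate median was derived, and the values without dox were subtracted from those with dox, averaged over three biological replicates.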

**Q.** How did the “difference in log2 fold change of viability” value (from here on “difference in log2 fold change”) turn out when O=c1sn(-c2cccc3ccccc23)c(=O)n1Cc1ccccc1 [Tideglusib] was run?
**A.** 1.01

**Q.** Oc1ccc(-c2nc(-c3ccc(F)cc3)c(-c3ccncc3)[nH]2)cc1 was tested. Which “difference in log2 fold change” value did it give?
**A.** 0.0143

**Q.** For Nc1nccc(Oc2ccc(NC(=O)c3c[nH]cc(-c4ccc(F)cc4)c3=O)cc2F)c1Cl, which “difference in log2 fold change” value is on record?
**A.** -0.00105

**Q.** Which “difference in log2 fold change” value does the source give for CN1CC[C@H](c2c(O)cc(O)c3c(=O)cc(-c4ccccc4Cl)oc23)[C@H](O)C1 [Flavopiridol HCl] here?
**A.** 0.222

**Q.** For CNC(=O)c1cc(Oc2ccc(NC(=O)Nc3ccc(Cl)c(C(F)(F)F)c3)c(F)c2)ccn1 [Regorafenib (BAY 73-4506)], which “difference in log2 fold change” value is on record?
**A.** -0.347

**Q.** With CC(=O)Nc1cccc(-n2c(=O)n(C3CC3)c(=O)c3c(Nc4ccc(I)cc4F)n(C)c(=O)c(C)c32)c1 as the compound, how does the “difference in log2 fold change” value read?
**A.** -0.368

**Q.** Nc1nc(Nc2ccc(S(N)(=O)=O)cc2)nn1C(=O)c1c(F)cccc1F was tested. Which “difference in log2 fold change” value did it give?
**A.** 0.0351

**Q.** Cn1cc(-c2ccc3nnc(C(F)(F)c4ccc5ncccc5c4)n3n2)cn1 was tested. Which “difference in log2 fold change” value did it give?
**A.** 0.158

**Q.** How did the “difference in log2 fold change” value turn out when CN1CCC(CNc2ccc3ncc(-c4cccc(OC(F)(F)F)c4)n3n2)CC1 [SGI-1776 free base] was run?
**A.** -0.0813

**Q.** Which “difference in log2 fold change” value does the source give for Cc1cc(O)c2c(c1)C(=O)c1cccc(O)c1C2=O [Chrysophanic Acid] here?
**A.** 0.0332

**Q.** For Cc1c(F)cc(C(=O)NC2CC2)cc1-c1ccc(C(=O)NCC(C)(C)C)cn1, which “difference in log2 fold change” value is on record?
**A.** -0.0149

**Q.** With O=C1c2ccc(Nc3ccc(F)cc3F)cc2CCc2ccc(OC[C@H](O)CO)cc21 [Skepinone-L] as the compound, how does the “difference in log2 fold change” value read?
**A.** 0.71

**Q.** For CO[C@H]1C[C@@H]2CC[C@@H](C)[C@@](O)(O2)C(=O)C(=O)N2CCCC[C@H]2C(=O)O[C@H]([C@H](C)C[C@@H]2CC[C@@H](O)[C@H](OC)C2)CC(=O)[C@H](C)/C=C(\C)[C@@H](O)[C@@H](OC)C(=O)[C@H](C)C[C@H](C)/C=C/C=C/C=C/1C [Rapamycin (Sirolimus)], which “difference in log2 fold change” value is on record?
**A.** -0.339

**Q.** For CCOC(=O)c1cnc2ccc(-c3cncc(NS(=O)(=O)c4ccccc4)c3)cn12, which “difference in log2 fold change” value is on record?
**A.** 0.663

**Q.** How did the “difference in log2 fold change” value turn out when Cc1ccc(NC(=O)c2cccc(N(C)C)c2)cc1NC(=O)c1ccc(O)cc1 was run?
**A.** 0.402

**Q.** For COC(=O)Nc1ccc(-c2nc(N3CCOCC3)c3cnn(C4CCN(C(=O)OC)CC4)c3n2)cc1, which “difference in log2 fold change” value is on record?
**A.** 0.71

**Q.** With CC1=C(C(=O)Nc2cc3cn[nH]c3cc2F)C(c2ccc(C(F)(F)F)cc2)CC(=O)N1 (stereo not given) as the compound, how does the “difference in log2 fold change” value read?
**A.** 0.418

**Q.** How did the “difference in log2 fold change” value turn out when Cc1cc(Nc2nc(N[C@@H](C)c3ccc(F)cc3)c(C#N)cc2F)n[nH]1 was run?
**A.** -0.0432

**Q.** With COc1cc(F)c(F)c(Nc2ccc(I)cc2F)c1NS(=O)(=O)C1(C[C@H](O)CO)CC1 [Refametinib (RDEA119, Bay 86-9766)] as the compound, how does the “difference in log2 fold change” value read?
**A.** 0.183

**Q.** How did the “difference in log2 fold change” value turn out when COc1ccc(S(=O)(=O)N(CCO)c2ccccc2CN(C)C/C=C/c2ccc(Cl)cc2)cc1 [KN-93 Phosphate] was run?
**A.** 0.66

**Q.** With Cc1[nH]nc2ccc(-c3cncc(OC[C@@H](N)Cc4ccccc4)c3)cc12 as the compound, how does the “difference in log2 fold change” value read?
**A.** 0.18

**Q.** Which “difference in log2 fold change” value does the source give for CN1CCN(Cc2ccc(-c3cnc4[nH]cc(-c5ccc6[nH]ccc6c5)c4c3)cc2)CC1 here?
**A.** -0.00541

**Q.** For CN1CCC(COc2cnc(-c3cccc(Cn4nc(-c5cccc(C#N)c5)ccc4=O)c3)nc2)CC1, which “difference in log2 fold change” value is on record?
**A.** -0.973

**Q.** For COc1ccc(-c2cc3c(C)nc(N)nc3n([C@H]3CC[C@H](OCCO)CC3)c2=O)cn1, which “difference in log2 fold change” value is on record?
**A.** 0.605

**Q.** How did the “difference in log2 fold change” value turn out when COc1cc(Nc2ncc(F)c(Nc3ccc4c(n3)N(COP(=O)(O)O)C(=O)C(C)(C)O4)n2)cc(OC)c1OC [Fostamatinib (R788)] was run?
**A.** -0.76

**Q.** COc1ccc(COc2cc3oc(=O)c4cc(C(C)O)ccc4c3cc2OC)cc1 (stereo not given) [Palomid 529 (P529)] was tested. Which “difference in log2 fold change” value did it give?
**A.** -0.0394

**Q.** Which “difference in log2 fold change” value does the source give for CC(C)n1nc(-c2ccc3oc(N)nc3c2)c2c(N)ncnc21 here?
**A.** -0.0452

**Q.** For CNc1nc(Nc2cn(C(C)(C)C#N)nc2C)ncc1C(F)(F)F, which “difference in log2 fold change” value is on record?
**A.** 0.145

**Q.** O=C(NC[C@H](O)CO)c1ccncc1Nc1ccc(I)cc1F was tested. Which “difference in log2 fold change” value did it give?
**A.** -1.7

**Q.** For CN1CCN(c2cccc(Nc3nc4c(-c5ccc(S(C)(=O)=O)cc5)cccn4n3)c2)CC1, which “difference in log2 fold change” value is on record?
**A.** -0.93

**Q.** O=c1cc(-c2cccc3c2Sc2ccccc2S3)oc(N2CCOCC2)c1 was tested. Which “difference in log2 fold change” value did it give?
**A.** 0.329

**Q.** With COc1cccc2cc(-c3nc([C@H]4CC[C@H](C(=O)O)CC4)n4ncnc(N)c34)[nH]c12 as the compound, how does the “difference in log2 fold change” value read?
**A.** 0.812

**Q.** O=S(=O)(c1cccc2cnccc12)N1CCCNCC1 [Fasudil (HA-1077) HCl] was tested. Which “difference in log2 fold change” value did it give?
**A.** -0.15

**Q.** Which “difference in log2 fold change” value does the source give for Nc1ncnc2c1c(-c1cnc3[nH]ccc3c1)nn2C1CCCC1 here?
**A.** 0.363

**Q.** C=CC(=O)Nc1ccc2ncnc(Nc3ccc(OCc4cccc(F)c4)c(Cl)c3)c2c1 was tested. Which “difference in log2 fold change” value did it give?
**A.** -0.53

**Q.** How did the “difference in log2 fold change” value turn out when N#C/C(=C(/N)Sc1ccc(N)cc1)c1ccccc1C(F)(F)F was run?
**A.** 0.1

**Q.** O=c1c(-c2ccc(O)cc2)coc2cc(O)cc(O)c12 [Genistein] was tested. Which “difference in log2 fold change” value did it give?
**A.** 0.126

**Q.** Which “difference in log2 fold change” value does the source give for C[C@@H](Oc1cc(-c2cnn(C3CCNCC3)c2)cnc1N)c1c(Cl)ccc(F)c1Cl here?
**A.** -0.703

**Q.** O=C(NCCCNc1nc(Nc2cccc(NC(=O)N3CCCC3)c2)ncc1I)c1cccs1 was tested. Which “difference in log2 fold change” value did it give?
**A.** 0.621

**Q.** With Cc1cc(Nc2nc(N[C@@H](C)c3ncc(F)cn3)ncc2Cl)[nH]n1 as the compound, how does the “difference in log2 fold change” value read?
**A.** -1.58
